Compound activity: PubChem, The Scripps Research Institute Molecular Screening Center
The list is not random: actives were taken first. Their share in the collection is about 1.1%.
NCOA2 inhibitor – inhibition of GAL4-SRC2 driven luciferase reporter, primary screen, SRC2 inhibitor project, cell-based, luminescence. HEK293 GAL4-SRC2 luciferase reporter. inhibition, % at 9 µM. hit rate 0.17% among 370,000. AID 651957, 2012;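 active means inhibition above the mean inhibition of all tested compounds plus 3 SD, set per campaign, cut at about 52% in these data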;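 further: 0% = DMSO treated cells and 100% = cells given Gossypol at 36 µM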
LRH-1 inv ag – LRH-1 (NR5A2) inverse agonists, primary screen, cell-based, luminescence, HEK293T, StAR-luciferase reporter. LRH-1 transfected, 24 h. hit rate 0.13% among 360,000. inhibition, % at 3.6 µM. Nuclear receptor subfamily 5 group A member 2 (Homo sapiens), O00482;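 active means inhibition above the mean inhibition of all tested compounds plus 3 SD, cut at about 73% in these data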;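 further: 0% = DMSO wells and 100% = reporter-only cells lacking LRH-1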
GalR3 antag – GalR3 antagonists in HEK293 cells, primary screen, cell-based, fluorescence readout; Galanin receptor type 3 (Homo sapiens), O60755; AID 651719, 2012; hit rate 0.44% among 360,000; inhibition, % at 3 µM; HEK293 GalR3-CNG cAMP membrane potential fluorescence; galR3 body fused to GalR1 C-terminus;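 active means inhibition above the screen-wide average plus 3 SD, cut at about 13% in these data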;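 further: forskolin and galanin both at EC90 stimulate the cells; cAMP rise reported by CNG channel membrane potential dye signal; 0% = forskolin plus galanin with DMSO and 100% = forskolin alone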
SRC1 inh – SRC1 coactivator transcriptional activity inhibitors, primary screen, cell-based, luminescence; inhibition, % at 3.6 µM; AID 588354, 2011; HEK293 GAL4-SRC1 luciferase reporter; hit rate 0.12% among 360,000;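 active means inhibition above the campaign mean plus 3 SD, with each screening campaign given its own cutoff, cut at about 60% in these data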;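 further: 0% = DMSO treated cells and 100% = gossypol at 36 µM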
NR2F2 inh – NR2F2 transcriptional activity inhibitors, primary screen, cell-based, luciferase reporter, HEK293T, luminescence | COUP transcription factor 2 (Homo sapiens), P24468 | HEK293T NGFI-A luciferase reporter | inhibition, % at 8.6 µM | hit rate 0.7% among 370,000 | AID 686940, 2013;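 active means inhibition above a per-plate cutoff, mean inhibition of test wells between control levels plus 3 SD, cut at about 38% in these data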;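 further: cells cotransfected with COUP-TFII expression vector driving the NGFI-A reporter; 0% = median of COUP-TF2 test wells and 100% = reporter-only cells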
NCOA3 inh – SRC3 coactivator transcriptional activity inhibitors, primary screen, cell-based, luminescence. Nuclear receptor coactivator 3 (Homo sapiens), Q9Y6Q9. inhibition, % at 3.6 µM. HEK293 GAL4-SRC3 luciferase reporter. hit rate 0.17% among 360,000;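 active means inhibition above a per-campaign cutoff, the mean of all compounds plus 3 SD, cut at about 60% in these data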;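 further: 0% = DMSO-treated cells and 100% = gossypol-treated cells at 36 µM; higher means less SRC3-driven luciferase light from the GAL4 reporter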
Target sequence (Q9Y6Q9 whole entry, looked up, the tested form may be a part): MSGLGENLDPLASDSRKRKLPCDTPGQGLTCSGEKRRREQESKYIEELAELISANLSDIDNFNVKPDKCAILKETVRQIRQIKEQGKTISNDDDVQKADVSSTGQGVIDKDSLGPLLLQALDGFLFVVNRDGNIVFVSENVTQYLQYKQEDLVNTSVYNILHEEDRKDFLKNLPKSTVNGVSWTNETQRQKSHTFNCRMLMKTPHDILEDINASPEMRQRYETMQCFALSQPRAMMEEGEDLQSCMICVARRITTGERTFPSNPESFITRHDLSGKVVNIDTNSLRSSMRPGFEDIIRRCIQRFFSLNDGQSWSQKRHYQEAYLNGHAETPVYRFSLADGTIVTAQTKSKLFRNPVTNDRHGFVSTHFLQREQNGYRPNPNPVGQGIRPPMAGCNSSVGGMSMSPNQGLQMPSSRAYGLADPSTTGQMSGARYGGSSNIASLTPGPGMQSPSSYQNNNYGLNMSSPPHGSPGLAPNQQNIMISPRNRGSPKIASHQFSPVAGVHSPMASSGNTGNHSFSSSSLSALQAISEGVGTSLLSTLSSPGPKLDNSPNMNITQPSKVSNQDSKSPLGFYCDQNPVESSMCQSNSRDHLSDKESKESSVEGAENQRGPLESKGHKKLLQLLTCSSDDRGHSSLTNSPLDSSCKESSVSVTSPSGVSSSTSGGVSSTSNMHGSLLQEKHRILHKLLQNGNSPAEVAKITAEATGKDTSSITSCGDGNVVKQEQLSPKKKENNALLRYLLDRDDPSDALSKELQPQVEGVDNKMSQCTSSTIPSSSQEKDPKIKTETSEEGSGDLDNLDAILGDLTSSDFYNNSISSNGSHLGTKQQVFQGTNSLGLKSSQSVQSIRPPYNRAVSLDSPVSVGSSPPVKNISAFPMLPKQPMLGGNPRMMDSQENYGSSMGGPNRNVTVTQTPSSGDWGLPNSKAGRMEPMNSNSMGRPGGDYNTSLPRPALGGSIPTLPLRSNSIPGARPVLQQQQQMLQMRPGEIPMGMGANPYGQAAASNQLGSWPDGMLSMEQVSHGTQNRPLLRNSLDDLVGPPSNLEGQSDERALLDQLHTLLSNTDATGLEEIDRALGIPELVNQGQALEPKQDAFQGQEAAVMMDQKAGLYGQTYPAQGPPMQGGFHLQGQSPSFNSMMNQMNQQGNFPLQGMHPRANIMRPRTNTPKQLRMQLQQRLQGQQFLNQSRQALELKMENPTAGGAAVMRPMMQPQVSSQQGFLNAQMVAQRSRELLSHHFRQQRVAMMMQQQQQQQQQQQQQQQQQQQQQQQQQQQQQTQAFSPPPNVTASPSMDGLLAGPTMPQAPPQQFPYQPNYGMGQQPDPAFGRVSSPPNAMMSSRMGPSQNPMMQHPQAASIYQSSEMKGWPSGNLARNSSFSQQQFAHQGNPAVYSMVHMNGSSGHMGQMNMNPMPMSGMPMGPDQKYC
VP16 Luc counter – Gal4-VP16 luciferase reporter inhibitors, counter-screen for COUP-TFII antagonist project, cell-based, luminescence, HEK293. shares compounds with NR2F2 inh. hit rate 25% among 2,500. inhibition, % at 8.5 µM; in the data active means inhibition above about 13%
COUP-TFII conf – NR2F2 transcriptional activity inhibitors, confirmation, cell-based, luciferase reporter, HEK293, triplicate. inhibition, % at 8.5 µM. shares compounds with NR2F2 inh. HEK293 NGFI-A luciferase reporter, luminescence. hit rate 45% among 2,500;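 active means mean inhibition over three repeats above a set limit taken from the earlier primary screen, cut at about 38% in these data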;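 further: 100% = cells given the luciferase reporter alone without the COUP-TF2 vector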
The depositor's hits bear a star; x = no result shown.

SMILES	NCOA2 inhibitor	LRH-1 inv ag	GalR3 antag	SRC1 inh	NR2F2 inh	NCOA3 inh	VP16 Luc counter	COUP-TFII conf
COc1ccccc1NC(=O)Cn1c(C)cc(=O)c2cccc(OC)c21	31	26	-3	33	51*	23	8	42*
COc1cccc(/C=N/Nc2ccc(C(=O)O)cc2)c1O	79*	46	-5	76*	69*	79*	65*	92*
CCOC(=O)Cn1cc(CN2C(C(=O)OC)CN(Cc3ccc(F)cc3)CCS2(=O)=O)nn1 (stereo not drawn)	12	x	x	x	-10	x	x	x
CCCCCCCCN1C(=O)[C@@H](CC(=O)NCc2ccc(OC)c(OC)c2)C[C@@]2(C(=O)OC)C1=C[C@H](C(C)C)O[C@@H]2C1CC1	12	x	x	x	16	x	x	x
CN(C)c1ccc(C=c2c3ccccc3n3c2cc(-c2ccccc2)[n+]3C)cc1	-29	91*	9	65*	82*	83*	21*	94*
CCCCCc1ccc(NC(=O)O[C@@H]2CC[C@@]34CCCN3C(=O)CCC[C@H]4C2)cc1	x	x	x	x	31	x	x	x
CCOc1ccc(C(=O)Cc2ccccc2)cc1	-52	-57	-4	-54	-48	-46	x	x
Cc1ccc(OCC(=O)c2cc(C)n(-c3ccccc3)c2C)c([N+](=O)[O-])n1	78*	33	1	29	53*	53	-50	-9
O=S(=O)(c1ccccc1F)N1CCC(c2nc3ccccc3o2)CC1	8	x	x	x	9	x	x	x
CN(C)CCC(=O)N1C/C(=C/c2ccccc2)C(=O)/C(=C\c2ccccc2)C1	64*	81*	2	-58	79*	-6	81*	87*
COc1ccc(CCNC(=S)c2ccccc2)cc1OC	-1	15	-7	-1	38*	20	5	22
COc1ccc(Cc2noc(CN3CCN(Cc4cccc(Cl)c4)CC3)n2)cc1OC	14	2	-3	-201	19	-4	x	x
O=C(Nc1cccc(S(=O)(=O)NC2=NCCC2)c1)c1ccccc1	-4	13	-3	12	23	5	x	x
CN(C)CCCNC(=O)c1ccc(Cl)c(S(=O)(=O)N2CCCCCC2)c1	-3	3	-4	8	-21	5	x	x
Cc1ccc(NS(=O)(=O)c2ccc(C(=O)N3CCN(c4ncccn4)CC3)cc2)cc1	-1	34	-6	9	39*	23	-2	14
CC1CCN(C2=NC(=O)/C(=C/c3ccccc3F)S2)CC1	54*	29	-14	28	63*	44	-117	-46
COc1ccc(-n2c(SCC(=O)Nc3ccc(S(=O)(=O)Nc4nccs4)cc3)nnc2-c2ccccc2)cc1	17	x	x	x	-8	x	x	x
O=C(NC1=NCCS1)C1COc2ccccc2O1 (stereo not drawn)	57*	-10	-6	22	49*	28	19*	49*
CCCCCCN1Cc2ccccc2C1	-28	-21	-6	-11	-14	-11	x	x
CCCCNC[C@@]12CO[C@H](c3ccc(Cl)cc3)N1[C@@H](c1ccc(Cl)cc1)SC2	2	x	x	x	-2	x	x	x
Cc1c(CC(=O)NCCC(=O)O)c(=O)oc2cc3oc4c(c3cc12)CCCC4	6	-4	-10	-6	-24	-6	x	x
Cc1nc(NC(=O)C(C)(C)C)sc1-c1nc(N)sc1-n1cc(-c2ccccc2)nn1	-18	-38	-6	x	5	x	x	x
CN1CCCN(C(=O)C2CCCN(C(=O)c3ccc4c(c3)NC(=O)CS4)C2)CC1 (stereo not drawn)	-28	x	x	x	-11	x	x	x
O=C(Nc1ccccc1)Nc1cc(OCC(F)(F)F)cc(OCC(F)(F)F)c1	17	59	-6	9	67*	67*	0	20
CCC1SC(C)C/C(=N/NC(N)=O)C1C (stereo not drawn)	-12	13	3	1	15	5	x	x
SMILES	NCOA2 inhibitor	LRH-1 inv ag	GalR3 antag	SRC1 inh	NR2F2 inh	NCOA3 inh	VP16 Luc counter	COUP-TFII conf
CCN(C(=O)c1cnc(N2CCN(c3ncccn3)CC2)c2ccccc12)c1cccc(Cl)c1	33	15	-4	-2	50*	-1	2	29
Cc1cc(/C=N/Nc2ncnc(N)c2[N+](=O)[O-])c(C)n1-c1ccccc1	43	11	-2	42	52*	46	44*	78*
COc1ccc(OC)c(S(=O)(=O)N/N=C\c2ccc3c(c2)OCO3)c1	-22	22	-3	-63	-8	-7	x	x
COc1ccccc1N(C)S(=O)(=O)c1ccc(C(=O)Nc2nnc(C)s2)cc1	6	10	-3	-5	17	12	x	x
Cc1ccnc2c1ccc1cccnc12	52	71	-4	7	-3	-50	x	x
O=C(Nc1nccs1)c1ccc(S(=O)(=O)NCC2CCCCC2)cc1	7	42	-7	6	60*	28	8	41*
O=C(NCc1cccc(Cl)c1)c1cccc(OC2CCN(C(=O)C3CC3)CC2)c1	20	14	-1	-1	56*	8	-4	32
Cc1cc(C)c(C)c(S(=O)(=O)NCc2ccncc2)c1C	-3	26	-11	4	38*	10	6	30
COC(CNC(=O)[C@H](Cc1c[nH]c2ccccc12)NC1(C(=O)NC(c2ccccc2)c2ccccc2)CCCCC1)OC	x	x	x	x	13	x	x	x
COc1ccc2c(/C=C/c3cc[n+](C)cc3)c[nH]c2c1	17	42	-11	13	38*	30	7	39*
O=C(Nc1ccc(-c2nc3ccccc3o2)c(O)c1)c1cc(-n2cnnc2)ccc1Cl	27	21	-3	18	44*	21	-8	17
O=C1NC(Cc2ccc(O)cc2)c2nc3ccc(Cl)cc3c(=O)n2-c2cc3ccccc3cc21 (stereo not drawn)	5	12	-6	-33	41*	9	0	3
COc1cc(NC(=O)c2ccccc2)c(C)cc1NC(=O)CSc1nnc(-c2ccccc2F)n1-c1ccc(C)cc1	3	x	x	x	-6	x	x	x
O=c1c2ccccc2n(Cc2ccno2)n1[C@@H](Cc1ccccc1)Cn1cc(C2CCCC2)nn1	11	x	x	x	-13	x	x	x
